From PubChem
p53 reactivation – qHTS assay for re-activators of p53 using a Luc reporter | AID 504706, 2011 | Potency, µM (doses to about 92.2 µM), for the others: at the highest dose activity change, positive = activation, most hits filed as activators | H1299 p53-A138V BP100-luciferase reporter, luminescence, 24 h | 0.063% of 320,000 active; further: potency means the concentration at half of the fitted maximal effect; % of control where 0% means no effect; nearly all actives have a fitted effect of over 45% in size
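H1299 (p53-null), stable ts p53-A138V + BP100-Luc; 1000 cells/well, Opti-MEM/10% FBS; cpd 4 pt, 1:5; 24 h, 37 deg C, 5% CO2; detection reagent 10 min RT; luminescence.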
BRCA1 expr up – qHTS Assay to Identify Small Molecule Activators of BRCA1 Expression. MCF7-BRCA1-FFLuc reporter, luminescence, 48 h; response scale: scaled: vehicle 0%, 10 µM genistein 100%. Potency, µM (doses to about 46.1 µM), inactives show at the top dose activation, hits mostly activators. 1.1% of 380,000 active. AID 624202, 2012; further: potency means the concentration at half of the fitted maximal effect; nearly all actives have a fitted effect of over 80% in size
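Using MCF7 cells harboring a BRCA1 firefly luciferase reporter, plated 2 h before compound pinning, the screen measured luminescence after 48 h incubation. Responses were normalized to DMSO and 10 microM genistein, then fitted for concentration-effect.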
IL2 activator – qHTS of IL-2 Activators; IL-2 activation reporter assay, cell-based qHTS; stimulated with anti-CD3/CD4/CD28 beads; in transgenic mouse T cells; activation, % (series mostly up to about 46 µM); 0.065% of 360,000 active; in the data active means activation above about 50%; inconclusive means mostly about 30% to 49%; further: 0% is about no effect
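EGFP and DsRed fluorescence is measured by plate cytometry in unstimulated transgenic mouse T cells exposed to compound for 60 minutes, then stimulated 18 hours at 37 degrees C with anti-CD3/anti-CD4 beads plus anti-CD28.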
A549 viability – Nrf2 qHTS screen for inhibitors: counterscreen for cytotoxicity | AID 504648, 2011 | 0.16% of 390,000 active | A549 ARE-Fluc cells, CellTiter-Fluor viability, 18-24 h | Potency, µM (titrated, usually from 46 µM), for inactives: at the highest dose activity change, negative = cytotoxicity, usual class: inhibitors; further: potency means the concentration at half of the fitted maximal effect; on the % scale 0 is the no-effect control and ±100 the full control effect
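A549 ARE-Fluc cells in 5% FBS OPTI-MEM, 5000 cells/well, rested 2 h then exposed to compounds in concentration-response for 18-24 h at 37 °C. Viability by CellTiter-Fluor fluorescence (Ex 405/Em 525) after 30 min; luciferase luminescence (BugLite, 15 min, RT) read afterwards.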
Nrf2 ARE act – qHTS of Nrf2 Activators | AID 624171, 2012 | 0.31% of 410,000 active | AREc32 ARE-luciferase reporter (MCF7-derived line), luminescence, 24 h | Potency, µM (top dose mostly 46.1 µM), without a hit: top-dose activation, hits mostly activators; further: potency means the concentration at half of the fitted maximal effect; % of control where 0% means no effect; nearly all actives have a fitted effect of over 65% in size
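Quantitative high-throughput format: AREc32 reporter cells, 1000 per well, received compound by pin transfer and were incubated 24 hr at 37 deg C, 5% CO2, before Steady-Glo luminescence detection.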
Nrf2 inh – Nrf2 qHTS screen for inhibitors | A549 ARE-Fluc reporter, luciferase luminescence, 18-24 h | Potency, µM (titrated, usually from 46 µM), for inactives: top-dose activity change, negative = inhibition, actives largely listed as inhibitors | 2.1% of 360,000 active; further: potency means the concentration at half of the fitted maximal effect; on the % scale 0 is the no-effect control and ±100 the full control effect; nearly all actives have a fitted effect of over 60% in size
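Cells were seeded and rested 2 h, then exposed to compounds for 18-24 h. CellTiter-Fluor was read first as a viability measure. BugLite was added 15 min before the final luminescent read of ARE-luciferase activity in A549 cells.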
* = called active by the depositor; ? = inconclusive; . = not tested or not shown; [ ] = another dose, or the depositor's remark. An excerpt weighted towards active compounds, which were near 3.2% of everything screened. Unless noted, the call rests on the fitted dose curve; in most records, active means well fitted curve in the direction sought with a large enough effect; inconclusive means small, poorly fitted or top-dose-only effect, or another doubt; inactive means no such curve, though single readings can be large; an effect the other way counts as inactive or inconclusive.

SMILES	p53 reactivation	BRCA1 expr up	IL2 activator	A549 viability	Nrf2 ARE act	Nrf2 inh
Cc1cc(C(=O)COC(=O)c2ccc(Cl)c(S(N)(=O)=O)c2)c(C)n1C1CC1	?	11µM*	-6	-3%	1%	?
O=C(CCNS(=O)(=O)c1ccc(Br)cc1)NC1CCCCC1	-5%	-4%	-2	-2%	-1%	-8%
CCC(=O)N1c2ccc(S(=O)(=O)NCCc3ccccc3)cc2CC1C (stereo unspecified)	-2%	-2%	-1	-9%	-1%	23µM*
CCOc1ccc(-c2nnc(N)s2)cc1	?	?	-1	3%	0%	18%
Cc1ccc(NC(=O)CCOc2ccccc2)cc1	?	7.1µM*	7	3%	0%	?
COc1ccc(CNc2oc(-c3ccc(COc4ccccc4C)o3)nc2C#N)cc1	.	.	.	0%	0%	21µM*
CCC(C(=O)NCc1ccccc1Cl)n1c(=O)c2cccn2c2ccccc21 (stereo unspecified)	.	.	.	-8%	1%	?
COc1ccc(OCc2n[nH]c(=S)n2-c2ccc(C)cc2)cc1	-1%	-3%	1	-9%	-1%	-14%
CCc1nnc(NC(=O)CCC(=O)N2CCN(Cc3ccc(Cl)cc3)CC2)s1	-1%	-13%	0	-15%	0%	23µM*
O=C(Nc1c(-c2ccccc2)nc2ccccn12)c1ccc(Br)cc1	.	-10%	.	-14%	1%	-20%[9.27 µM]
Cc1onc(-c2ccccc2Cl)c1C(=O)Nc1nnc(C2CCCCC2)s1	.	-6%	.	3%	.	?
CCOc1ccc(NC(=O)CCNS(=O)(=O)c2ccc3c(c2)CCCC(=O)N3)cc1	.	-11%	.	3%	-1%	-1%
Fc1ccc(COc2cccc(CNCc3ccncc3)c2)cc1	-6%	-31%	0	-1%	3%	15µM*
Cc1nc(NCc2ccco2)c2cn[nH]c2n1	.	0%	-1	-8%	26%	23µM*
Cc1cc(NC(=O)c2ccc3[nH]c(C)c(C)c3c2)ccn1	9%	25%	-2	0%	0%	?
CC(=O)c1c(C)[nH]c(C(=O)CSc2nnc(-c3ccccc3)o2)c1C	-3%	-27%	0	-14%	0%	21µM*
N/C(=N\OC(=O)c1ccc2c(c1)OCO2)c1ccc(Cl)cc1	?	8.9µM*	0	4%	6%	?
COCCn1c(SCC(=O)/C=C2\N(C)c3ccccc3C2(C)C)nnc1-c1ccncc1	-11%	-32%	-1	-27%	-1%	23µM*
O=C(CCCc1ccncc1)c1ccccc1	.	4µM*	0	5%	0%	?
O=C(NCCc1ccccc1)c1cccc(Br)c1	3%	13µM*	-4	1%	1%	2%
COc1ccc(Cl)cc1NC(=O)CSC1=Nc2ccccc2C2=NC(CC(=O)NC3CCCCC3)C(=O)N12 (stereo unspecified)	.	.	.	?	7%	?
O=C(c1cccn1-c1nnc(N2CCCCC2)s1)N1CCN(c2ccc(Cl)cc2)CC1	.	.	.	20%	1%	-24%
C/C(=N\NC(=O)c1ccc(O)cc1)c1cccc(NC(=O)c2ccc(Cl)cc2)c1	.	5.6µM*	-3	-8%	3%	17%
Cc1ccc(-c2ccc(CCC(=O)O)n2-c2cccc(C(=O)O)c2)cc1	?	7.1µM*	0	1%	0%	26%
CCCNC(=O)c1cc2nc(-c3ccc(Br)cc3)cc(C(F)(F)F)n2n1	.	.	.	1%	2%	-9%
SMILES	p53 reactivation	BRCA1 expr up	IL2 activator	A549 viability	Nrf2 ARE act	Nrf2 inh
CCOC(=O)c1ccc(N2C(=O)c3n[nH]c(-c4ccco4)c3C2c2cccc(F)c2)cc1 (stereo unspecified)	.	-79%	.	?	-3%	21µM*
CC1CN(S(=O)(=O)c2cccc(C(=O)NN3CCN(C)CC3)c2)CC(C)O1 (stereo unspecified)	-7%	-18%	0	-3%	0%	2%
CCOc1ccc(C(=O)Nc2ccccc2N2CCOCC2)cc1	1%	2%	0	5%	0%	.
O=C1CCc2cc(S(=O)(=O)Nc3cccc(B(O)O)c3)ccc2N1	.	.	.	-6%	.	?
COc1ccc(Cl)cc1NC(=O)CSc1nc(-c2ccco2)cc(C(F)(F)F)n1	.	.	.	-12%	13%	?
COc1ccc(-c2noc(CCC(=O)Nc3cccnc3)n2)cc1	27%	2%	0	-2%	-1%	5%
O=C(CSc1nc2nccnc2c(=O)n1CCc1c[nH]c2ccccc12)Nc1ccc(F)cc1	.	.	.	-6%	6%	-4%
CCN1C(=O)/C(=C\C=C\c2ccccc2[N+](=O)[O-])SC1=S	4%	-36%	0	?	5µM*	17%
Cc1ccccc1CC1(CO)CCCN(C(=O)c2ccccc2Cl)C1 (stereo unspecified)	-2%	-6%	-4	0%	0%	-14%
COc1cccc(Nc2nc(CC(C)=O)ns2)c1	13%	11µM*	4	3%	7%	25%
N/C(=N\OC(=O)Cc1cccs1)c1ccccc1	24%	76%	0	-9%	5%	?
COCC(C)N1CCC(Oc2cccc(C(=O)NCCc3ccccc3)c2)CC1 (stereo unspecified)	?	52%	2	-1%	3%	8%
COC(=O)c1ccccc1OCc1cc(=O)oc2ccc(C)cc12	.	-30%	-1	.	0%	.
Cc1ccc2c(c1)C(N1CCCC1=O)CC(c1ccco1)N2 (stereo unspecified)	44%	?	0	-3%	11µM*	?
c1ccc(CCn2nnc3ccccc32)cc1	12%	13µM*	-1	1%	2%	?
Oc1c(C=NCc2ccncc2)sc2ccccc12	?	0%	-1	-13%	14µM*	21%
Cc1ccc(C)c2c1NC(C(=O)O)C1CC=CC21 (stereo unspecified)	.	0%	.	-2%	.	0%
Cc1ccc(C)c(NC(=O)Cn2c(=O)n(Cc3nc(C)no3)c(=O)c3cc4c(cc32)OCO4)c1	.	.	.	12%	0%	?
